A short description of test [1]: NCI Yeast Anticancer Drug Screen. Data for the rad50 strain (AID 155).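 Further: 0% = growth of vehicle-only cultures of the same strain.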 The settings on record: S. cerevisiae rad50 strain growth inhibition, active compounds read high. Summed up: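 A DNA repair-deficient yeast mutant serves as the test organism; compound-induced growth inhibition is calculated against vehicle-treated cells.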
Test [2] can be described thus: NCI Yeast Anticancer Drug Screen. Data for the mec2-1 strain (AID 157). Particulars: S. cerevisiae mec2-1 strain, active compounds read high. In outline:
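Test agents were screened against the mec2-1 yeast strain, with defined DNA repair or cell cycle alteration. Growth was scored as inhibition against vehicle-only controls.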

A short description of test [3]: NCI Yeast Anticancer Drug Screen. Data for the sgs1 mgt1 strain (AID 161).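 Further: 0% = growth of cultures given vehicle only.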 The settings on record: S. cerevisiae sgs1 mgt1 strain, active compounds read high. In outline:
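Genetically altered yeast, compound exposure, growth inhibition relative to vehicle.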

The nature of test [4]: NCI Yeast Anticancer Drug Screen. Data for the cln2 rad14 strain (AID 165).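 Further: 0% = growth equal to vehicle treated cultures.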 Particulars: S. cerevisiae cln2 rad14 strain, active compounds read high. Summed up:
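Growth of compound-exposed yeast (cln2 rad14 genotype) measured and expressed as inhibition relative to vehicle.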

The nature of test [5]: NCI Yeast Anticancer Drug Screen. Data for the bub3 strain (AID 167). Particulars: S. cerevisiae bub3 mutant strain, active compounds read high. Summed up: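 Inhibition values come from growth of compound-treated mutant yeast normalised to vehicle-treated controls.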
Test [6] is described as follows: NCI Yeast Anticancer Drug Screen. Data for the mlh1 rad18 strain (AID 175). The settings on record: S. cerevisiae mlh1 rad18 strain growth inhibition, active compounds read high. In outline: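 In this whole-cell yeast screen, a strain with altered DNA damage repair is challenged with compound, and its growth is measured against matched vehicle-treated controls.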
Where [7] appears, read: at 5.0 µM (retest, dose inferred, filed as 0.5).
Where [8] appears, read: at 50.0 µM (retest, dose inferred, filed as 5.0).

The panel holds about 79,000 compounds, 15% with a hit somewhere; the sample as a whole holds those more often. Values without a mark were called inactive. Calls of active or inactive are those of the source. No stated cut-off is given here; in the data, active means growth inhibition above about 70%; inactive means the rest.

Take `CC(C)[C@H](N)C(=O)NCCNC(=O)[C@@H](N)C(C)C`: the growth inhibition in test [1] (setting [7]) was 90% (active); in test [1] (setting [8]), 99% (active); in test [1] (at 50.0 µM), -24.6%; in test [2] (setting [7]) it was 66%; in test [2] (setting [8]), 99% (active); in test [2] (at 50.0 µM) it was -4.9%. The growth inhibition in test [3] (setting [7]) was 62%; in test [3] (setting [8]) it was 99% (active); in test [3] (at 50.0 µM), -14.2%; in test [4] (setting [7]), 89% (active); in test [4] (setting [8]) it was 99% (active); in test [4] (at 50.0 µM) it was 17.2%. In addition, the growth inhibition in test [5] (setting [7]) was 93% (active); in test [5] (setting [8]), 100% (active); in test [5] (at 50.0 µM), 37.1%; in test [6] (setting [7]) it was 89% (active); in test [6] (setting [8]), 99% (active); in test [6] (at 50.0 µM), 4.4%.
Consider `O=c1c(Cl)cc2nc3ccccc3sc-2c1Cl`, for which the growth inhibition in test [1] (setting [7]) was 21%; in test [1] (setting [8]), 72% (active); in test [1] (at 50.0 µM) it was 84% (active); in test [2] (setting [7]) it was 42%; in test [2] (setting [8]), 84% (active); in test [2] (at 50.0 µM), 6.5%. Also, the growth inhibition in test [3] (setting [7]) was 33%; in test [3] (setting [8]) it was 79% (active); in test [3] (at 50.0 µM), 83.8% (active); in test [4] (setting [7]), 1%; in test [4] (setting [8]), 54%; in test [4] (at 50.0 µM), -0.05%. Also, the growth inhibition in test [5] (setting [7]) was 38%; in test [5] (setting [8]), 85% (active); in test [5] (at 50.0 µM), 80.5% (active); in test [6] (setting [7]) it was 55%; in test [6] (setting [8]), 87% (active); in test [6] (at 50.0 µM) it was 83% (active).
Turning to `C(=C/c1ccnc2ccccc12)/c1cccs1`, the growth inhibition in test [1] (setting [7]) is -2%; in test [1] (setting [8]) it was 93% (active); in test [1] (at 50.0 µM) it was 98.2% (active); in test [2] (setting [7]), 1%; in test [2] (setting [8]), 93% (active); in test [2] (at 50.0 µM), 98.8% (active). Moreover, the growth inhibition is 2% in test [3] (setting [7]); 91% (active) in test [3] (setting [8]); 98.8% (active) in test [3] (at 50.0 µM); 0% in test [4] (setting [7]); 57% in test [4] (setting [8]); 98.1% (active) in test [4] (at 50.0 µM). Also, the growth inhibition is 4% in test [5] (setting [7]); 81% (active) in test [5] (setting [8]); 98.3% (active) in test [5] (at 50.0 µM); -2% in test [6] (setting [7]); 94% (active) in test [6] (setting [8]); 98.2% (active) in test [6] (at 50.0 µM).
Turning to `COc1ccc(N=Nc2ccc3oc(=O)c(C(=O)Nc4ccccc4C)cc3c2)cc1`, the growth inhibition in test [1] (setting [7]) was 3%; in test [1] (setting [8]) it was 98% (active); in test [1] (at 50.0 µM), 96.8% (active); in test [2] (setting [7]), -18%; in test [2] (setting [8]), 97% (active); in test [2] (at 50.0 µM), 97% (active). For the same compound, the growth inhibition in test [3] (setting [7]) was -8%; in test [3] (setting [8]), 96% (active); in test [3] (at 50.0 µM), 97.5% (active); in test [4] (setting [7]), 1%; in test [4] (setting [8]), 86% (active); in test [4] (at 50.0 µM) it was 93% (active). The growth inhibition in test [5] (setting [7]) is -5%; in test [5] (setting [8]), 86% (active); in test [5] (at 50.0 µM) it was 97.7% (active); in test [6] (setting [7]), -2%; in test [6] (setting [8]), 98% (active); in test [6] (at 50.0 µM) it was 97.5% (active).
Regarding `CCOC(=O)c1c[nH]cc1-c1cn(S(=O)(=O)c2ccccc2)cc1C`, the growth inhibition is 38% in test [1] (setting [7]); 12% in test [1] (setting [8]); 29.2% in test [1] (at 50.0 µM); 34% in test [2] (setting [7]); 14% in test [2] (setting [8]); 18.2% in test [2] (at 50.0 µM). In addition, the growth inhibition is 69% in test [3] (setting [7]); 21% in test [3] (setting [8]); 49.6% in test [3] (at 50.0 µM); 38% in test [4] (setting [7]); 15% in test [4] (setting [8]); 43.5% in test [4] (at 50.0 µM). The growth inhibition in test [5] (setting [7]) is 89% (active); in test [5] (setting [8]), 38%; in test [5] (at 50.0 µM), 44%; in test [6] (setting [7]), 82% (active); in test [6] (setting [8]), 28%; in test [6] (at 50.0 µM), 49%.
In the case of `COc1ccc(C(O)(c2ccccc2)c2ccccc2)cc1`, the growth inhibition in test [1] (setting [7]) was -5%; in test [1] (setting [8]), 98% (active); in test [1] (at 50.0 µM), 99.1% (active); in test [2] (setting [7]), -4%; in test [2] (setting [8]), 99% (active); in test [2] (at 50.0 µM) it was 99% (active). Moreover, the growth inhibition is -3% in test [3] (setting [7]); 99% (active) in test [3] (setting [8]); 99.2% (active) in test [3] (at 50.0 µM); -5% in test [4] (setting [7]); 92% (active) in test [4] (setting [8]); 93.9% (active) in test [4] (at 50.0 µM). Besides, the growth inhibition was 3% in test [5] (setting [7]); 87% (active) in test [5] (setting [8]); 99.5% (active) in test [5] (at 50.0 µM); -6% in test [6] (setting [7]); 98% (active) in test [6] (setting [8]); 98.7% (active) in test [6] (at 50.0 µM).
As to `CCOC(=O)C(C=O)(C=O)c1ccccc1`, the growth inhibition in test [1] (setting [7]) is 6%; in test [1] (setting [8]) it was 42%; in test [1] (at 50.0 µM), 71.5% (active); in test [2] (setting [7]), 4%; in test [2] (setting [8]), 19%; in test [2] (at 50.0 µM), 8.5%. The growth inhibition in test [3] (setting [7]) was 7%; in test [3] (setting [8]) it was 18%; in test [3] (at 50.0 µM) it was 61%; in test [4] (setting [7]), 4%; in test [4] (setting [8]), 24%; in test [4] (at 50.0 µM), 43.2%. In addition, the growth inhibition was -3% in test [5] (setting [7]); 14% in test [5] (setting [8]); -36.4% in test [5] (at 50.0 µM); -1% in test [6] (setting [7]); 32% in test [6] (setting [8]); 44.5% in test [6] (at 50.0 µM).
For `Cc1ccc2c(-c3ccccc3)c3ccccc3cc2c1C`, the growth inhibition in test [1] (setting [7]) is 6%; in test [1] (setting [8]) it was 3%; in test [1] (at 50.0 µM) it was 46.1%; in test [2] (setting [7]), 13%; in test [2] (setting [8]) it was 20%; in test [2] (at 50.0 µM) it was 16.9%. Besides, the growth inhibition was 8% in test [3] (setting [7]); 18% in test [3] (setting [8]); 27.6% in test [3] (at 50.0 µM); -4% in test [4] (setting [7]); -11% in test [4] (setting [8]); 14.5% in test [4] (at 50.0 µM). For the same compound, the growth inhibition in test [5] (setting [7]) is -5%; in test [5] (setting [8]), -16%; in test [5] (at 50.0 µM), 37.6%; in test [6] (setting [7]), -3%; in test [6] (setting [8]), 2%; in test [6] (at 50.0 µM) it was 53.4%.
Turning to `CC(Nc1ccc(S(=O)(=O)Nc2ncccn2)cc1)c1ccc2cccnc2c1O` (stereo not given), the growth inhibition in test [1] (setting [7]) is 38%; in test [1] (setting [8]), 99% (active); in test [1] (at 50.0 µM), 99.5% (active); in test [2] (setting [7]) it was 2%; in test [2] (setting [8]), 99% (active); in test [2] (at 50.0 µM), 99.5% (active). Besides, the growth inhibition in test [3] (setting [7]) is 11%; in test [3] (setting [8]) it was 99% (active); in test [3] (at 50.0 µM) it was 98.5% (active); in test [4] (setting [7]), 19%; in test [4] (setting [8]), 99% (active); in test [4] (at 50.0 µM), 96.7% (active). Besides, the growth inhibition was 11% in test [5] (setting [7]); 99% (active) in test [5] (setting [8]); 99.3% (active) in test [5] (at 50.0 µM); 14% in test [6] (setting [7]); 98% (active) in test [6] (setting [8]); 99.2% (active) in test [6] (at 50.0 µM).
Take `Oc1cc(Cc2ccccc2)c(Cc2ccccc2)cc1O`: the growth inhibition in test [1] (setting [7]) is -32%; in test [1] (setting [8]), 96% (active); in test [1] (at 50.0 µM), 89.2% (active); in test [2] (setting [7]) it was -26%; in test [2] (setting [8]), 98% (active); in test [2] (at 50.0 µM), 91% (active). Besides, the growth inhibition was -8% in test [3] (setting [7]); 96% (active) in test [3] (setting [8]); 92.1% (active) in test [3] (at 50.0 µM); -1% in test [4] (setting [7]); 97% (active) in test [4] (setting [8]); 89.8% (active) in test [4] (at 50.0 µM). In addition, the growth inhibition was -23% in test [5] (setting [7]); 97% (active) in test [5] (setting [8]); 91.5% (active) in test [5] (at 50.0 µM); -43% in test [6] (setting [7]); 96% (active) in test [6] (setting [8]); 88.2% (active) in test [6] (at 50.0 µM).

These data come from PubChem BioAssay (NCI).
